This is an account of results in PubChem BioAssay.

Records with an inconclusive call do not appear. Active and inactive are the calls of the source.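 How the source made its calls, unless noted: active means viability at or under a set limit in both replicates, limit being median viability minus 3 SD (cut at about 48% in these data, passing the limit was not always enough); inconclusive means at or under the limit in just one replicate; inactive means at or above the limit in both replicates.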

By viability is commonly meant a read-out of living cells in per cent, often relative to untreated cells. The term inhibition denotes the relative decrease from the control value, in per cent.

Assay [1] is described as follows: reducers of endogenous Her2 protein level, primary screen, SKBR3 breast tumor cells, AlphaScreen, ATP viability (AID 461;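 active means Her2 level under about 52% in both replicate screens, with viability over 70% of control, limit read from the data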;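 on Her2 level: lower value means less Her2 protein in the cells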;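 on viability: percent of carrier control wells set as 100% viability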). Conditions: 18-24 h, measured here: SKBR3 viability, ATP luminescence, at 10 µM. In general terms: In Alpha technology, singlet oxygen from a donor bead excites a nearby acceptor bead.
Assay [2] addresses Receptor tyrosine-protein kinase erbB-2 (Homo sapiens) (UniProt P04626). Described as above. Conditions: 18-24 h, at 10 µM, stronger effect = lower value.
Assay [3] is described as follows: SK-BR-3 cell growth inhibitors, pilot screen, 24 h, human (AID 572;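 active means viability at or below 10% of carrier control in both of two separate runs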;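 further: compound exposure lasted between 18 and 24 h rather than exactly 24 h; 100% = carrier-treated control wells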). Conditions: SK-BR-3 viability, CellTiter-Glo luminescence, at 10 µM, stronger effect = lower value. In general terms: In ATP-based viability assays light output follows the ATP content of the culture.
Assay [4] can be described thus: HUVEC growth inhibition – cell-based, human, primary screen (AID 575;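 active means viability at or below 30% in both replicate assays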;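 further: 100% = median of untreated cell wells with 0.1% DMSO on each plate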). To be noted: HUVEC proliferation, CellTiter-Glo luminescence, 72 h; at 10 µM; stronger effect = lower value.
Assay [5] in a line: growth inhibitors of H69AR lung tumor, primary screen, human, duplicate replicates (AID 580).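 Further: 100% = mean luminescence of untreated wells and 0% = no signal.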 To be noted: H69AR lung tumor cells viability, ATP luminescence, 72 h; at 10 µM; stronger effect = lower value.
Assay [6] is described as follows: reversal of MRP1-mediated doxorubicin resistance, pilot screen, H69AR cells, doxorubicin co-treatment (AID 601;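 active means viability loss from added drug above about 55%, and viability with drug at most 40%, in both replicates, limit read from the data, passing the limit was not always enough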). Conditions: CellTiter-Glo, 72 h, at 10 µM; for differential viability (reversal): stronger effect = higher value.
Assay [7] can be described thus: 384-well plate pilot, post-Golgi transport modulator project, inhibition of yeast transport mutant growth (AID 636; in the data active means inhibition above about 31%). Conditions: absorbance 615 nm, about 18 h, stronger effect = higher value.
A short description of assay [8]: growth suppression of yeast trafficking mutant, preliminary HTS, modulators of trafficking downstream of Golgi apparatus project, 1536-format plate, OD 615 nm (AID 637; in the data active means inhibition above about 30%). To be noted: yeast transport mutant growth, absorbance 615 nm, 18 h; stronger effect = higher value.
A short description of assay [9]: OD615 S. cerevisiae growth inhibition, permissive medium, pilot counter-assay, permissive growth control for S. cerevisiae lifespan shortening project (AID 705;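 active means growth inhibition above 25% in both replicates, a cutoff set 3 SD above the mean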). Conditions: OD615, 24 h, at 10 µM, stronger effect = higher value.
The nature of assay [10]: Restrictive medium S. cerevisiae growth inhibition, OD615, pilot screen of yeast lifespan reduction project, restrictive growth control (AID 706;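 active means growth inhibition above a set limit, 3 SD over mean compound inhibition, in both replicates, cut at about 43% in these data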;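 further: modified DeaD lifespan yeast strain shifted to restrictive glucose medium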). Conditions: OD615, 48 h, at 10 µM, stronger effect = higher value.
A short description of assay [11]: viability gain of MRP-1-high H69AR cells under doxorubicin, pilot screen, MRP-1 activator project, CellTiter-Glo, duplicate (AID 807;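 active means viability increase at or above a cutoff of the median across tested compounds plus 3 SD, cut at about 8.5% in these data, passing the limit was not always enough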;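 further: compound pretreatment 18-22 h then 72 h combined with doxorubicin; 0% = doxorubicin alone and 100% = vehicle without doxorubicin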). Conditions: H69AR viability with doxorubicin, CellTiter-Glo luminescence; at 10 µM; stronger effect = higher value.
The nature of assay [12]: growth suppression of beta-catenin knockout HCT116, pilot screen, human colon tumor cells (AID 823;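 active means cell viability at or below a set limit in both duplicate runs, the limit being the all-compound median minus 4 SD, cut at about 23% in these data, passing the limit was not always enough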;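 further: 0% = wells killed by 20 µM Hyamine and 100% = untreated DMSO cell wells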). To be noted: CellTiter-Glo, 60 h, at 10 µM, stronger effect = lower value.
A short description of assay [13]: growth suppression of PTEN-deleted HCT116, pilot screen, cell-based, HCT116 clonal line, CellTiter-Glo (AID 824;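 active means viability at or below 27.92% in each of two runs, the all-compound median minus 4 SD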;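 further: 0% = 20 µM Hyamine control and 100% = vehicle cell control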). To be noted: 60 h, at 10 µM, stronger effect = lower value.
The nature of assay [14]: inhibitors of the yeast RAM network, pilot screen, dse1pr::URA3 reporter, 5-FOA selection (AID 869;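 active means inhibition over a set limit, the all-compound mean plus 3 SD, in both replicate runs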;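 further: 0% = DMSO wells with no growth and 100% = 10 µM 1-NA-PP1 with full growth; RAM network block rescues cells from 5-FOA so hits raise OD615 growth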). Conditions: S. cerevisiae dse1pr::URA3 5-FOA growth, OD615, 2 d; at 10 µM; stronger effect = higher value; strain carries analog-sensitive mutant Cbk1 kinase.
A short description of assay [15]: RAM signaling pathway blockade in yeast – S. cerevisiae, Pdr1DBD-CYC8 efflux-inhibited sensitized strain, primary screen (AID 1298;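 active means RAM network inhibition above 8.4% in each of two replicates, 3 SD over the compound average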;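 further: 0% = DMSO untreated cells without growth and 100% = 10 µM 1-NA-PP1 full growth; higher means more yeast growth rescued from 5-FOA killing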). Conditions: S. cerevisiae cbk1-as DSE1-URA3 strain, 5-FOA growth OD615, 2 d; at 50 µM; stronger effect = higher value.
The mark [16] stands for this setting: H69AR cells + 2 uM doxorubicin, measured here: viability with 2 uM doxorubicin, stronger effect = lower value.
The mark [17] stands for this setting: H69AR cells, compound alone cytotoxicity.

Receptor tyrosine-protein kinase erbB-2 (Homo sapiens), sequence (P04626 whole entry, looked up): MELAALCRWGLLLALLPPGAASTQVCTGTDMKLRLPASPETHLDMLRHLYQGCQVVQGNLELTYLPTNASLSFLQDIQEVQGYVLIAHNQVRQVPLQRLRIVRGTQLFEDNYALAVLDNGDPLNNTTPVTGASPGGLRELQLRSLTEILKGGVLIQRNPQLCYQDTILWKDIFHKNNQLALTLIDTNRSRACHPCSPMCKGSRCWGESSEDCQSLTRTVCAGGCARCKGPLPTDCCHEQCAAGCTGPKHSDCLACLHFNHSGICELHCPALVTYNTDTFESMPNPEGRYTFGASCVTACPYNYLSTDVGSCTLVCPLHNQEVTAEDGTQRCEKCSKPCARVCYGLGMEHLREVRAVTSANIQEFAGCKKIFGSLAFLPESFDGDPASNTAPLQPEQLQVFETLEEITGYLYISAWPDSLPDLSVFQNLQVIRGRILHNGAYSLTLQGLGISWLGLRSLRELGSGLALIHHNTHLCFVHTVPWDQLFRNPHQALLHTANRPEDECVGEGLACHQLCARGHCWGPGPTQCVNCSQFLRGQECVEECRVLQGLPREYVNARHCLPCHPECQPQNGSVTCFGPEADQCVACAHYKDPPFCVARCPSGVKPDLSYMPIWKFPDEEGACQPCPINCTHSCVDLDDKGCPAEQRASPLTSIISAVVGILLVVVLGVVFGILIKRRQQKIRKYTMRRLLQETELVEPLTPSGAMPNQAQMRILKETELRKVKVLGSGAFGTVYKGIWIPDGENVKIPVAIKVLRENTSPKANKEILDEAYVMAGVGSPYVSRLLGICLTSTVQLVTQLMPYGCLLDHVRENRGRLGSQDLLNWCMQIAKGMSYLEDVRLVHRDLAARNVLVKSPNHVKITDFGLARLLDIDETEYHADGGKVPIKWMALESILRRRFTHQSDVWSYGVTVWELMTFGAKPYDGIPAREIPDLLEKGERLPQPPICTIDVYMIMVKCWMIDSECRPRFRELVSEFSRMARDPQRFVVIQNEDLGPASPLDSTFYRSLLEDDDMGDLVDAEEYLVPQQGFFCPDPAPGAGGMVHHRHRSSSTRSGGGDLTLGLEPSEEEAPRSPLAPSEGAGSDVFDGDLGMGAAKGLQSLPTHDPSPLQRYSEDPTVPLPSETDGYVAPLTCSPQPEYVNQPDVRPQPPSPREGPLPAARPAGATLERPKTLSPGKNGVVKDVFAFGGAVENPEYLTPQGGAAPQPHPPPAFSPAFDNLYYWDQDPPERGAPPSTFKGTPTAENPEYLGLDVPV

As for `CCS(=O)(=O)c1nc2ccccc2n1Cc1ccccc1Cl`, the viability in assay [1] was 101%; in assay [3] it was 101% (inactive); in assay [4], 109% (inactive); in assay [5], 74.1% (inactive); in [6] (setting [16]), 83.6%; in [6] (setting [17]), 74.1%. Besides, the viability in assay [12] was 71% (inactive); in [13], 61.5% (inactive). Also, the Her2 level in assay [2] was 93% (inactive). Further, in assay [6] (H69AR cells + 2 uM doxorubicin), the differential viability (reversal) is -9.51% (inactive). For the same compound, the inhibition in assay [7] was -0.27% (inactive); in assay [8] it was 5.33% (inactive); in [14], -0.515% (inactive). Also, the growth inhibition is -25.4% (inactive) in assay [9] and -20.7% (inactive) in assay [10]. Also, the viability increase in assay [11] was -4.6% (inactive). The RAM network inhibition in [15] was 5.91% (inactive).

Regarding `Cc1c(Cl)cccc1NC(=O)CCN1CCCCC1`, the viability in assay [1] is 100%; in assay [3], 100% (inactive); in assay [4], 100% (inactive); in assay [5], 101% (inactive); in [6] (setting [16]), 94.9%; in assay [6] (setting [17]) it was 101%. Also, the viability is 100% (inactive) in assay [12] and 96.4% (inactive) in assay [13]. For the same compound, in [2], the Her2 level is 92% (inactive). For the same compound, in [6] (H69AR cells + 2 uM doxorubicin), the differential viability (reversal) is 6% (inactive). Moreover, the values for the inhibition in assay [7], in assay [8] and in assay [14] were -2.8% (inactive), 0.16% (inactive) and 0.655% (inactive), respectively. In addition, the growth inhibition in [9] is -7.21% (inactive); in assay [10] it was 2.33% (inactive). The viability increase in [11] was -1.01% (inactive). The RAM network inhibition in assay [15] is 4.96% (inactive).

In the case of `Cc1cc(C)nc(SCc2csc(N)n2)n1`, the viability in assay [1] is 89.5%; in assay [3] it was 89.5% (inactive); in assay [4] it was 89.6% (inactive); in assay [5] it was 90.1% (inactive); in [6] (setting [16]), 94.1%; in [6] (setting [17]) it was 90.1%. The results for the viability in assay [12] and in assay [13] were 105% (inactive) and 99.6% (inactive), respectively. The Her2 level in assay [2] was 85% (inactive). Also, the differential viability (reversal) in assay [6] (H69AR cells + 2 uM doxorubicin) is -4.05% (inactive). In addition, the inhibition in assay [7] is -0.26% (inactive); in assay [8] it was -2.67% (inactive); in [14] it was 0.605% (inactive). Besides, the results for the growth inhibition in assay [9] and in [10] were 3.96% (inactive) and 14.9% (inactive), respectively. Moreover, the viability increase in [11] is 1.21% (inactive). For the same compound, the RAM network inhibition in assay [15] was 4.19% (inactive).

Consider `C=CCSc1nnc(Cc2c(C)[nH]c3ccccc23)o1`, for which the viability in [1] was 90.5%; in assay [3], 90.5% (inactive); in assay [4], 84.7% (inactive); in assay [5], 92.2% (inactive); in assay [6] (setting [16]), 85.3%; in assay [6] (setting [17]) it was 92.2%. The viability in [12] is 99.7% (inactive); in assay [13] it was 99.5% (inactive). Further, the Her2 level in [2] is 96% (inactive). Besides, in assay [6] (H69AR cells + 2 uM doxorubicin), the differential viability (reversal) was 6.96% (inactive). Further, the inhibition in assay [7] was -3.87% (inactive); in [8], -2.5% (inactive); in assay [14], -0.545% (inactive). For the same compound, the growth inhibition in assay [9] is 1.6% (inactive); in assay [10] it was 3.4% (inactive). Moreover, the viability increase in [11] was -0.66% (inactive). Moreover, the RAM network inhibition in assay [15] is 1.36% (inactive).

On to `CC1(C)CC(=O)C(C=NCCO)=C(O)C1`, for which the viability was 100% in assay [1]; 100% (inactive) in assay [3]; 113% (inactive) in assay [4]; 91.2% (inactive) in [5]; 88.9% in assay [6] (setting [16]); 91.2% in [6] (setting [17]). The values for the viability in assay [12] and in [13] were 102% (inactive) and 101% (inactive), respectively. In assay [2], the Her2 level was 97.5% (inactive). The differential viability (reversal) in [6] (H69AR cells + 2 uM doxorubicin) was 2.35% (inactive). For the same compound, the inhibition is -6.08% (inactive) in assay [7], 5.83% (inactive) in assay [8] and 1.19% (inactive) in [14]. Besides, the growth inhibition in assay [9] is 5.08% (inactive); in assay [10], -3.12% (inactive). In addition, in assay [11], the viability increase was 1.5% (inactive). For the same compound, the RAM network inhibition in assay [15] was 2.26% (inactive).

On to `O=C(Nc1cccc(F)c1)C1C2C=CC3(CN(CCCN4CCOCC4)C(=O)C13)O2` (stereo not drawn), for which the viability was 96% in assay [1]; 96% (inactive) in assay [3]; 89.4% (inactive) in [4]; 103% (inactive) in [5]; 83.1% in assay [6] (setting [16]); 103% in assay [6] (setting [17]). Further, the viability in [12] and in [13] was 106% (inactive) each time. Moreover, the Her2 level in assay [2] is 104% (inactive). For the same compound, the differential viability (reversal) in assay [6] (H69AR cells + 2 uM doxorubicin) is 20.3% (inactive). Besides, the inhibition in [7] was -2.27% (inactive); in assay [8], -3.11% (inactive); in assay [14] it was 0.595% (inactive). The growth inhibition in assay [9] is 1.12% (inactive); in assay [10], 1.81% (inactive). For the same compound, the viability increase in assay [11] is 0.8% (inactive). Besides, the RAM network inhibition in assay [15] is 2.03% (inactive).

Regarding `Cc1ccc(C(c2sc3ncnn3c2O)N2CC(C)CC(C)C2)cc1` (stereo not drawn), the viability was 118% in assay [1]; 118% (inactive) in [3]; 82.8% (inactive) in assay [4]; 97.9% (inactive) in [5]; 84.3% in [6] (setting [16]); 97.9% in assay [6] (setting [17]). The viability is 99.8% (inactive) in assay [12] and 97% (inactive) in [13]. Moreover, in assay [2], the Her2 level is 102% (inactive). Also, the differential viability (reversal) in assay [6] (H69AR cells + 2 uM doxorubicin) was 13.6% (inactive). Also, the figures for the inhibition in assay [7], in assay [8] and in [14] were -4.53% (inactive), 1.67% (inactive) and 0.24% (inactive), respectively. Further, the growth inhibition in assay [9] was -6.75% (inactive); in assay [10], -6.62% (inactive). Moreover, in assay [11], the viability increase is 4.2% (inactive). Moreover, the RAM network inhibition in assay [15] is 1.25% (inactive).

Take `S=c1[nH]nc(-c2ccccc2)n1C1C=CCCC1` (stereo not drawn): the viability in [1] is 95.5%; in [3] it was 95.5% (inactive); in assay [4] it was 97.4% (inactive); in assay [5], 85% (inactive); in assay [6] (setting [16]), 84.4%; in [6] (setting [17]), 85%. Moreover, the viability in assay [12] is 102% (inactive); in assay [13], 101% (inactive). Moreover, the Her2 level in assay [2] is 104% (inactive). In addition, the differential viability (reversal) in [6] (H69AR cells + 2 uM doxorubicin) is 0.65% (inactive). Moreover, the inhibition in assay [7] is 1.56% (inactive); in [8] it was -6.33% (inactive); in [14], 1.67% (inactive). Moreover, the growth inhibition in [9] is 2.92% (inactive); in assay [10], -1.09% (inactive). Also, in [11], the viability increase was -1.61% (inactive). The RAM network inhibition in assay [15] was 2.63% (inactive).

With `CCOC(=O)C1CCN(c2c(NC3CCCc4ccccc43)c(=O)c2=O)CC1` (stereo not drawn), the viability in assay [1] was 82%; in [3] it was 82% (inactive); in [4] it was 106% (inactive); in [5], 87.7% (inactive); in assay [6] (setting [16]) it was 87.2%; in [6] (setting [17]), 87.7%. Further, the viability in [12] is 102% (inactive); in [13] it was 96.8% (inactive). Also, the Her2 level in assay [2] is 106% (inactive). The differential viability (reversal) in [6] (H69AR cells + 2 uM doxorubicin) was 0.54% (inactive). The inhibition is 1.41% (inactive) in [7], 0.67% (inactive) in assay [8] and -0.155% (inactive) in [14]. The growth inhibition in assay [9] was 6.77% (inactive); in assay [10], -3.4% (inactive). The viability increase in [11] was -1.77% (inactive). In addition, the RAM network inhibition in [15] is 0% (inactive).
